This is an account of results in PubChem BioAssay.

Calls of active or inactive are those of the source. Unless noted, how the calls were made is not given here.

Assay [1] can be described thus: compounds binding Alexa647 anti-His antibody – biochemical, small-molecule microarray, 635 nm fluorescence, artefact control for SMM control protein annotation, primary screen (AID 1128).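 Further: score merges feature fluorescence with signal-to-noise for each printed compound spot.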 The following applies: higher = more signal.
The test system of assay [2] is Human papillomavirus type 1a E7 protein (residues 1-88). Description: HPV1a E7 small-molecule binders, primary screen, biochemical, small-molecule microarray, residues 1-88, 635 nm (AID 1129). The following applies: small-molecule microarray binding, fluorescence 635 nm; higher = more signal.
For assay [3], the target named is Focal adhesion kinase 1 (Homo sapiens) (UniProt Q05397). Description: PTK2 protein binding on printed compound slides – biochemical, small-molecule microarray, 635/667 nm fluorescence, BSA, DTT, primary screen (AID 1130).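 Further: composite of spot emission at 667 nm and signal to noise over triplicate slides.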 As to conditions: 635 nm fluorescence, higher = more signal.
The subject of assay [4] is Fibrinogen (Alexa647-labelled). The assay is described as follows: Alexa647-fibrinogen binding to printed small molecules – biochemical, small-molecule microarray, 635/667 nm fluorescence, artefact control for SMM control-protein annotation, profiling panel (AID 1131).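 Further: z-score merges 667 nm fluorescence with per-spot signal-to-noise over triplicate slides.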 As to conditions: fibrinogen-A647 binding fluorescence, higher = more signal.
Assay [5] has as its target Follistatin (Homo sapiens) (UniProt P19883). Description: FST protein binding to printed compounds – biochemical, small-molecule microarray, 635/667 nm fluorescence, primary screen (AID 1132). The following applies: 635 nm fluorescence, higher = more signal.
Assay [6] addresses Fibroblast growth factor 2 (Homo sapiens) (UniProt P09038). Description: basic fibroblast growth factor binding to printed compounds – biochemical, small-molecule microarray, 635/667 nm fluorescence, primary screen (AID 1133). The following applies: FGF2, fluorescence 635/667, higher = more signal.
Assay [7] is described as follows: JC-1 mitochondrial potential readout, lung cancer cells – cell-based, A549, JC-1 fluorescence, basal, 24 h, 100 nL, profiling panel (AID 1138).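 Further: A549 lung adenocarcinoma cells under basal conditions with no added stimulus; test concentration not given here.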 The following applies: higher = more signal.
The subject of the next assay is Lefty1. The assay is described as follows: Lefty1 protein binding to printed compounds – biochemical, small-molecule microarray, 635/667 nm fluorescence, primary screen (AID 1139). As to conditions: fluorescence 635/667, higher = more signal.
The subject of assay [8] is wheat germ agglutinin (Triticum aestivum), Alexa647-labelled. The assay is described as follows: Alexa647-WGA lectin binding to printed small molecules – biochemical, small-molecule microarray, 635/667 nm fluorescence, artefact control for SMM control-protein annotation, profiling panel (AID 1140).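 Further: score merges 667 nm feature emission with signal to noise over triplicate slides.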 The following applies: WGA-A647 binding, 635 nm fluorescence, higher = more signal.

Assay [9] addresses Luciferin 4-monooxygenase (Photinus pyralis) (UniProt P08659). The assay is described as follows: inhibition of purified Photinus pyralis luciferase – biochemical, luminescence, purified enzyme, 2006 set, primary screen (AID 1141).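 Further: cell-free assay with purified firefly luciferase at 100 ng per well in PBS; test concentration not given here.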 The following applies: purified firefly luciferase, SteadyGlo luminescence, 30 min; higher = more signal, called active from +8 up or from −8 down.
The test system of assay [10] is Wnt5a (protein binding on small-molecule microarray). Description: small molecules binding Wnt5a protein – biophysical, small-molecule microarray, 635/667 nm fluorescence, primary screen (AID 1142).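 Further: fluorescence read at 667 nm with signal to noise per printed feature.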 The following applies: 635 nm fluorescence, higher = more signal.
A short description of assay [11]: ATP-based viability of Huh7 replicon cells – cell-based, CellTiter-Glo luminescence, basal, 48 h, cytotoxicity control for HCV replication inhibitor project, primary screen (AID 1143).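 Further: Huh7 hepatoma cells carrying a hepatitis C replication reporter with no stimulus; test concentration not given here.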 As to conditions: higher = more signal, called active from +8 up or from −8 down. (In general: A replicon is a self-replicating genome or part of one, used to study replication in cells.)

Assay [12] can be described thus: Pseudomonas biofilm growth suppression – PAO1 strain, BacTiter-Glo luminescence, LB-PBS, primary screen (AID 1144). As to conditions: P. aeruginosa PAO1 biofilm, 12 h, higher = more signal.
A short description of assay [13]: basal CRE-LacZ reporter activity in PC12 – cell-based, unstimulated, primary screen (AID 1145). As to conditions: no forskolin, luminescence, 4.5 h, higher = more signal, called active from +8 up or from −8 down.
A short description of assay [14]: forskolin-driven CRE-LacZ activity in PC12 – cell-based, CRE-LacZ reporter, forskolin-stimulated, primary screen (AID 1146).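 Further: PC12 cells with 6xCRE LacZ reporter stimulated by forskolin 10 µM; beta-galactosidase reporter signal reflecting CREB driven transcription.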 As to conditions: luminescence, 4.5 h, higher = more signal, called active from +8 up or from −8 down.
In assay [15] the target is Streptavidin (Streptomyces avidinii) (UniProt P22629). The assay is described as follows: compounds binding control protein streptavidin – biophysical, small-molecule microarray, 635/667 nm fluorescence, artefact control for SMM compound annotation, primary screen (AID 1147).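 Further: signal reflects streptavidin binding to arrayed compounds as a control protein.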 As to conditions: higher = more signal.
Assay [16] is described as follows: probe aInhba binding on compound microarray – biochemical, small-molecule microarray, 635/667 nm fluorescence, primary screen (AID 1148).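 Further: score merges 667nm spot fluorescence with signal-to-noise for antibody binding to printed compounds.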 The following applies: higher = more signal.
For assay [17], the target named is Torsin-1A (Homo sapiens) (UniProt O14656). Description: TOR1A wild-type binding on microarray – cell lysate, small-molecule microarray, lysate, 635/667 nm, primary screen (AID 1149). The following applies: COS7 hTOR1A-WT lysate, 635 nm fluorescence, higher = more signal.
The target is the same in assay [18]. Description: torsin A mutant lysate binding on microarrays – cell lysate, small-molecule microarray, COS7 lysate, 635/667 nm fluorescence, primary screen (AID 1150).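 Further: score pools 667 nm emission and signal to noise measuring lysate protein binding.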 As to conditions: COS7 hTOR1A mutant lysate, 635 nm fluorescence, higher = more signal.
Assay [19] concerns Sonic hedgehog protein (Shh). The assay is described as follows: Sonic hedgehog microarray binding compounds – biochemical, small-molecule microarray, 635/667 nm fluorescence, primary screen (AID 1151).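 Further: Shh protein binding to compounds spotted on small-molecule microarray slides; score combines spot fluorescence intensity with signal-to-noise across triplicate slides.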 The following applies: 635 nm fluorescence, higher = more signal.

Chain of Fibroblast growth factor 2 (Homo sapiens) (P09038 whole entry, looked up): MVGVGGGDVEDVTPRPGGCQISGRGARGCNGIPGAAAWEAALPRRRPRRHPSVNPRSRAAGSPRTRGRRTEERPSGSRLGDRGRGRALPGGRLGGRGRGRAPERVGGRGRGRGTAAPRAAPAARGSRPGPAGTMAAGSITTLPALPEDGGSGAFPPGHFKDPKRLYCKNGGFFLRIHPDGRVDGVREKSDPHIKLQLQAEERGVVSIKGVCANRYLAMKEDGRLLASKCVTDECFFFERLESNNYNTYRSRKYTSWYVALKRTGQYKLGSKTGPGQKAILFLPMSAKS
Chain of Torsin-1A (Homo sapiens) (O14656 whole entry, looked up): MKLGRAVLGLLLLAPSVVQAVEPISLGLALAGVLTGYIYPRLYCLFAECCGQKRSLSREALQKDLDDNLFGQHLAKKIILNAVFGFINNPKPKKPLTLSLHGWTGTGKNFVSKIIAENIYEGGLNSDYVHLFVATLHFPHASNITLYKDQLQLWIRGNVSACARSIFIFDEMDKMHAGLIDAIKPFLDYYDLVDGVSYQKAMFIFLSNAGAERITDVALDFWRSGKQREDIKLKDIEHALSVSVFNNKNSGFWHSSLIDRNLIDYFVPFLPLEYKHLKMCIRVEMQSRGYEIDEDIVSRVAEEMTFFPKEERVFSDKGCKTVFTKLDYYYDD
Chain of Streptavidin (Streptomyces avidinii) (P22629 whole entry, looked up): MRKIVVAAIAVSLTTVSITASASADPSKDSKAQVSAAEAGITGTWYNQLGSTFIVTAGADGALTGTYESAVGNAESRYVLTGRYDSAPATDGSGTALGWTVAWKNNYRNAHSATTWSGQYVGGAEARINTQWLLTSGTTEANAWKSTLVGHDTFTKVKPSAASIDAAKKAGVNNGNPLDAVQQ
Chain of Follistatin (Homo sapiens) (P19883 whole entry, looked up): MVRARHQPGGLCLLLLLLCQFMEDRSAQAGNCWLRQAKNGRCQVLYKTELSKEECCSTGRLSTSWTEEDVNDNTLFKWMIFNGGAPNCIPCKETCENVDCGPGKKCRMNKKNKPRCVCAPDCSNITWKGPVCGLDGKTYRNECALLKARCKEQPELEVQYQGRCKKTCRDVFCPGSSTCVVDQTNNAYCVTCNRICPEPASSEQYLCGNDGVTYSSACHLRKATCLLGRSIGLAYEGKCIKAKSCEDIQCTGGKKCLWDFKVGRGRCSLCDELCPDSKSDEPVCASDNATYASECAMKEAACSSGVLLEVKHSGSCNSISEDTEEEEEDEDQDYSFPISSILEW
Chain of Luciferin 4-monooxygenase (Photinus pyralis) (P08659 whole entry, looked up): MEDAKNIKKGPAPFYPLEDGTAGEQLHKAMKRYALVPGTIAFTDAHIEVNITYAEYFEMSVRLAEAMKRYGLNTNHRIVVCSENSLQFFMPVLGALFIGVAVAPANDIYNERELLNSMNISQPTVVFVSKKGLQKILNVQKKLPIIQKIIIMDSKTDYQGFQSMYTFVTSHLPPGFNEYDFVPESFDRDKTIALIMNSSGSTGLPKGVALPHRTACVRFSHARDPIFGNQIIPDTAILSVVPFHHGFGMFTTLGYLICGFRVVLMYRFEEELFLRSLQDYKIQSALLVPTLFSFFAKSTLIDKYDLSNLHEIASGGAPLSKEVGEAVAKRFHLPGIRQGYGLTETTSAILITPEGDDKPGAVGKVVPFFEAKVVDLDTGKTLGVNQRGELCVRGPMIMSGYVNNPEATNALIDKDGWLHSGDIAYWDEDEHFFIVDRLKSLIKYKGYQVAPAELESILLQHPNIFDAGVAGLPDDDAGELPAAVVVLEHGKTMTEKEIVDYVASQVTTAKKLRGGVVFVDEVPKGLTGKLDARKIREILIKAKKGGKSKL
Chain of Focal adhesion kinase 1 (Homo sapiens) (Q05397 whole entry, looked up): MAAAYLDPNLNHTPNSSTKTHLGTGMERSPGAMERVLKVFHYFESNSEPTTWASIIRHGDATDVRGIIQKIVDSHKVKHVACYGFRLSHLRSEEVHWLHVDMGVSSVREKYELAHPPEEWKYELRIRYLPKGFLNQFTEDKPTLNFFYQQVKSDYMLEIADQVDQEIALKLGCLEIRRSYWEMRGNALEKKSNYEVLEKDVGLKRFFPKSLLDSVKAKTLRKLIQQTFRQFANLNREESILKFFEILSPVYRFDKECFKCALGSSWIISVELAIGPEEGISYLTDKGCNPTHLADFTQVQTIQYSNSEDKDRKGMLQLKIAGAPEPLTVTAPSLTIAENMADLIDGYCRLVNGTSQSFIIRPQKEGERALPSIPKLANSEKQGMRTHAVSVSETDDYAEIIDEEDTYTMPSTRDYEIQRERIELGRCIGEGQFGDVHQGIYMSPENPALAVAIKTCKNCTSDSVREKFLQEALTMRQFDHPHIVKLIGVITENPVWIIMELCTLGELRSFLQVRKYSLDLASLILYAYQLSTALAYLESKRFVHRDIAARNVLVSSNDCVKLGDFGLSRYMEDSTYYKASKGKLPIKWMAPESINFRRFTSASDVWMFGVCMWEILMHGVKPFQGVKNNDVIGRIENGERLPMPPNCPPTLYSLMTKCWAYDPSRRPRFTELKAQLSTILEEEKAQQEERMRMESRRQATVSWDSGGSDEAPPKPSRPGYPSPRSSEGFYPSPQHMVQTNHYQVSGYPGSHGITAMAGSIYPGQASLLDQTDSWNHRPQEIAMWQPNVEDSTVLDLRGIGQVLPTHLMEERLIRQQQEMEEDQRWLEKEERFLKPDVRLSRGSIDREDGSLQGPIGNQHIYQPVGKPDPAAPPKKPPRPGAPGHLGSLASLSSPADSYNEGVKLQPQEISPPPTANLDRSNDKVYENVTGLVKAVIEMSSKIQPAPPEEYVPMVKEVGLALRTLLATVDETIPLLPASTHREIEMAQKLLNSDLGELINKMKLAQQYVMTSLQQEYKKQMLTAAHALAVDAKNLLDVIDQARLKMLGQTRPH

As for `COc1ccc(O[C@H]2C=C[C@@H](c3ccccc3)O[C@@H]2CON=C(C)C)cc1`, the composite z-score in assay [1] was -0.732; in [2], -1.11; in assay [3], 0.433; in assay [4], 0.152; in assay [5] it was 0.234; in assay [6] it was -0.287. Also, the composite z-score was -0.0027 in the assay on Lefty1; 0.938 in assay [8]; -0.0515 in assay [10]; 0.446 in assay [15]; -0.004 in assay [16]; -0.0422 with Torsin-1A (Homo sapiens) [17]. Besides, the composite z-score was -0.222 in the assay with Torsin-1A (Homo sapiens) [18] and -0.114 in assay [19]. The z-score in [7] was -0.541; in assay [9] it was 0.409 (inactive); in assay [11] it was 0.361 (inactive); in assay [12] it was -0.385 (inactive); in assay [13] it was 0.113 (inactive); in assay [14], 0.177 (inactive).
With `CCc1cc2c(nc1CC)CCN(CCC(C)=NOC[C@H]1O[C@H](c3ccccc3)C=C[C@@H]1Oc1ccc(OC)cc1)C2`, the composite z-score in assay [1] was 0.287; in assay [2], -0.121; in assay [3] it was -0.0388; in assay [4], 0.0851; in assay [5], 0.209; in assay [6], -0.155. Further, the composite z-score in the assay with Lefty1 is 0.568; in [8] it was -0.0263; in [10], -0.363; in assay [15], 2.21; in assay [16], -0.0093; in the assay with Torsin-1A (Homo sapiens) [17], 0.15. Also, the composite z-score with Torsin-1A (Homo sapiens) [18] was 0.274; in assay [19], 0.839. Moreover, the z-score in assay [7] was 1.51; in [9], 0.698 (inactive); in [11] it was -4.11 (inactive); in assay [12] it was -1.57 (inactive); in [13] it was 5.73 (inactive); in [14], 0.28 (inactive).
On to `CCOC(=O)[C@H](Cc1ccccc1)NC(=O)CCC1CC(OC(=O)NCc2cccc3ccccc23)CC2(CCCC(COC(=O)NCc3ccccc3)O2)O1` (stereo not given in full), for which the composite z-score was -0.198 in assay [1]; 0.3 in assay [2]; 0.172 in assay [3]; 0.0039 in [4]; 0.449 in assay [5]; 0.348 in assay [6]. Moreover, the composite z-score was 0.401 in the assay on Lefty1; -0.0623 in [8]; 0.0636 in assay [10]; 0.376 in assay [15]; -0.0259 in assay [16]; -0.347 with Torsin-1A (Homo sapiens) [17]. Also, the composite z-score with Torsin-1A (Homo sapiens) [18] was found to be 0.0167; in [19], 0.58. Also, the z-score in assay [7] is -0.133; in assay [9], 0.877 (inactive); in assay [11] it was -5.15 (inactive); in assay [12] it was -1.29 (inactive); in assay [13], -0.977 (inactive); in [14], 2.01 (inactive).
With `Cc1ccc(S(=O)(=O)n2c3ccccc3c3nnc(C(=O)c4ccccc4)nc32)cc1`, the composite z-score in assay [1] is -0.252; in assay [2], -0.0414; in assay [3], -0.0158; in assay [4] it was -1.08; in assay [5], 0.583; in assay [6] it was 0.978. In addition, the composite z-score in the assay on Lefty1 was 0.0671; in [8] it was -0.218; in assay [10], 0.19; in assay [15] it was -0.237; in assay [16] it was 0.0998; with Torsin-1A (Homo sapiens) [17], 0.0855. The composite z-score was -0.292 with Torsin-1A (Homo sapiens) [18] and 0.766 in assay [19]. Further, the z-score in assay [7] is -1.99; in assay [9] it was -4.76 (inactive); in assay [11] it was -0.472 (inactive); in assay [12] it was -0.673 (inactive); in assay [13], 1.38 (inactive); in [14], -1.15 (inactive).
For `O=C(NN=C1C[C@@H](O)[C@@H](O)[C@@H]2[C@@H]3C(=O)N(C4CCCCC4)C(=O)[C@@H]3CC[C@H]12)OCc1ccccc1`, the composite z-score is -0.156 in [1]; -0.387 in [2]; -0.132 in [3]; -0.195 in [4]; -0.516 in assay [5]; -0.443 in [6]. For the same compound, the composite z-score in the assay on Lefty1 was -0.422; in [8] it was 0.505; in [10] it was 0.476; in [15], 0.0049; in [16], -0.082; in the assay with Torsin-1A (Homo sapiens) [17], 0.118. Besides, the composite z-score in the assay with Torsin-1A (Homo sapiens) [18] is 0.416; in assay [19] it was -0.554. Also, the z-score in assay [7] is 0.293; in assay [9] it was -0.0704 (inactive); in assay [11] it was 0.0552 (inactive); in [12], -0.19 (inactive); in [13] it was 0.338 (inactive); in assay [14] it was -0.0351 (inactive).
